Targets with a hit are over-represented here; the source holds about 7,900 in all. About 0.6% of all pairs of compound and target were hits. Unmarked numbers belong to inactive results.
Columns and labels:
Experiment in all cases: log2 fold change, soluble protein after heating vs DMSO (PISA); higher = thermal stabilisation; K562 cells, 10 uM, 30 min; active = over 0.2 and 3.5 SD of the protein, either way, in both replicates (recomputed)
[1] = compound: CC[C@@H]1C(=O)N(C)c2cnc(Nc3ccc(C(=O)NC4CCN(C)CC4)cc3OC)nc2N1C1CCCC1
Procedure, shortened: (§1)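 Soluble protein was defined as the supernatant after 21,000xg for 90 min. It came from K562 cells at 2×10^6 cells/mL given 10 μM compound for 30 min, heated in aliquots for 3 min across 48°C-58°C, pooled, and extracted in PBS with 0.5% NP-40 at 4°C, and was quantified by TMTpro 16plex LC-MS/MS with equalised channel sums. Thermal stability against control samples, from duplicates, is reported as log2 fold change.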

[2] = compound: CC[C@@H]1C(=O)N(C)c2cnc(Nc3ccc(C(=O)N[C@H]4CC[C@H](N5CCN(CC6CC6)CC5)CC4)cc3OC)nc2N1C(C)C [volasertib]
Procedure, shortened: as §1

[3] = compound: CC[C@H](C)N1C=C(C2=C(C=C(C=C21)C3=CN=C(C=C3)N4CCNCC4)C(=O)NCC5=C(C=C(NC5=O)C)C)C
Procedure, shortened: as §1

[4] = compound: CC[C@H](C)[C@@H](C(=O)N[C@@H]([C@@H](C)O)C(=O)N[C@@H](CC(C)C)C(=O)[C@]1(CO1)C)NC(=O)[C@H]([C@@H](C)CC)N(C)C(=O)C [epoxomicin]
Procedure, shortened: as §1

[5] = compound: CCn1c(C(=O)N(C2CC2)C2CC2)cc2c3c(ncn3C)c(Nc3cc(C)n(C)n3)nc21
Procedure, shortened: as §1

[6] = compound: CCn1cc(-c2ccnc3[nH]c(-c4cccc(CN(C)C)c4)cc23)c(-c2ccc(NC(=O)N(C)C)cc2)n1
Procedure, shortened: as §1

[7] = compound: CN(C)CC(=O)Nc1ccc2[nH]c(=O)c3ccccc3c2c1
Procedure, shortened: as §1

[8] = compound: CN(CCOC1=CC=C(C=C1)C[C@H]2C(=O)NC(=O)S2)C3=CC=CC=N3 (racemic) [rosiglitazone]
Procedure, shortened: as §1

[9] = compound: CN1C2=C(C3=C1C(=O)N(N=C3)CC4=CC(=CC=C4)N)SC(=C2)S(=O)C
Procedure, shortened: as §1

[10] = compound: CN1CCC(CNc2ccc3ncc(-c4cccc(OC(F)(F)F)c4)n3n2)CC1
Procedure, shortened: as §1

[11] = compound: CN1CCN(CCOc2cc(OC3CCOCC3)c3c(Nc4c(Cl)ccc5c4OCO5)ncnc3c2)CC1 [saracatinib]
Procedure, shortened: as §1

[12] = compound: CN1CCN(c2nc(C3=C(c4c[nH]c5ccccc45)C(=O)NC3=O)c3ccccc3n2)CC1 [sotrastaurin]
Procedure, shortened: as §1

[13] = compound: CN1CC[C@H](c2c(O)cc(O)c3c(=O)cc(-c4ccccc4Cl)oc23)[C@H](O)C1 [alvocidib]
Procedure, shortened: as §1

[14] = compound: CN1CCc2c(c3ccccc3n2Cc2ccc(C(=O)NO)cc2)C1 [Tubastatin A]
Procedure, shortened: as §1

[15] = compound: CNC(=O)C1=CC=CC=C1NC2=NC(=NC=C2Cl)NC3=C(C=C(C=C3)N4CCOCC4)OC
Procedure, shortened: as §1

[16] = compound: CNC(=O)c1ccc(Nc2ncc(C(F)(F)F)c(NCc3nccnc3N(C)S(C)(=O)=O)n2)cc1 [defactinib]
Procedure, shortened: as §1

[17] = compound: CNCc1ccc(-c2[nH]c3cc(F)cc4c3c2CCNC4=O)cc1 [rucaparib]
Procedure, shortened: as §1

[18] = compound: CNc1nc(-c2ccc3c(N)n[nH]c3c2)cc(N2C[C@@H](C(=O)NC3CCCCC3)CC[C@H]2C)n1
Procedure, shortened: as §1

[19] = compound: COC(=O)N[C@@H](C)CNc1nccc(-c2cn(C(C)C)nc2-c2cc(Cl)cc(NS(C)(=O)=O)c2F)n1 [encorafenib]
Procedure, shortened: as §1

[20] = compound: COC(=O)[C@H](CCSC)NC(=O)C1=C(C=C(C=C1)NC[C@H](CS)N)C2=CC=CC=C2
Procedure, shortened: as §1

Chain of UniProt P55263 (P55263 whole entry, looked up): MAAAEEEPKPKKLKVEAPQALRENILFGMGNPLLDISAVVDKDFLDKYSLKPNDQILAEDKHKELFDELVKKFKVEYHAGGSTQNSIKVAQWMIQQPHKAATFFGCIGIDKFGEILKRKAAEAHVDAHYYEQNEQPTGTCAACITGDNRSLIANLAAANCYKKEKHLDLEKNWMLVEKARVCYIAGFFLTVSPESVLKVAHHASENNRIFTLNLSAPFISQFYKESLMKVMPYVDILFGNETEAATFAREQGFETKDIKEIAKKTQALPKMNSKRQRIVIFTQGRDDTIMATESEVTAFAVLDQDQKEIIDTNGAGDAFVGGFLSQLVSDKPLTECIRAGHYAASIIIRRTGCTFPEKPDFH
Chain of UniProt Q9NQ11 (Q9NQ11 whole entry, looked up): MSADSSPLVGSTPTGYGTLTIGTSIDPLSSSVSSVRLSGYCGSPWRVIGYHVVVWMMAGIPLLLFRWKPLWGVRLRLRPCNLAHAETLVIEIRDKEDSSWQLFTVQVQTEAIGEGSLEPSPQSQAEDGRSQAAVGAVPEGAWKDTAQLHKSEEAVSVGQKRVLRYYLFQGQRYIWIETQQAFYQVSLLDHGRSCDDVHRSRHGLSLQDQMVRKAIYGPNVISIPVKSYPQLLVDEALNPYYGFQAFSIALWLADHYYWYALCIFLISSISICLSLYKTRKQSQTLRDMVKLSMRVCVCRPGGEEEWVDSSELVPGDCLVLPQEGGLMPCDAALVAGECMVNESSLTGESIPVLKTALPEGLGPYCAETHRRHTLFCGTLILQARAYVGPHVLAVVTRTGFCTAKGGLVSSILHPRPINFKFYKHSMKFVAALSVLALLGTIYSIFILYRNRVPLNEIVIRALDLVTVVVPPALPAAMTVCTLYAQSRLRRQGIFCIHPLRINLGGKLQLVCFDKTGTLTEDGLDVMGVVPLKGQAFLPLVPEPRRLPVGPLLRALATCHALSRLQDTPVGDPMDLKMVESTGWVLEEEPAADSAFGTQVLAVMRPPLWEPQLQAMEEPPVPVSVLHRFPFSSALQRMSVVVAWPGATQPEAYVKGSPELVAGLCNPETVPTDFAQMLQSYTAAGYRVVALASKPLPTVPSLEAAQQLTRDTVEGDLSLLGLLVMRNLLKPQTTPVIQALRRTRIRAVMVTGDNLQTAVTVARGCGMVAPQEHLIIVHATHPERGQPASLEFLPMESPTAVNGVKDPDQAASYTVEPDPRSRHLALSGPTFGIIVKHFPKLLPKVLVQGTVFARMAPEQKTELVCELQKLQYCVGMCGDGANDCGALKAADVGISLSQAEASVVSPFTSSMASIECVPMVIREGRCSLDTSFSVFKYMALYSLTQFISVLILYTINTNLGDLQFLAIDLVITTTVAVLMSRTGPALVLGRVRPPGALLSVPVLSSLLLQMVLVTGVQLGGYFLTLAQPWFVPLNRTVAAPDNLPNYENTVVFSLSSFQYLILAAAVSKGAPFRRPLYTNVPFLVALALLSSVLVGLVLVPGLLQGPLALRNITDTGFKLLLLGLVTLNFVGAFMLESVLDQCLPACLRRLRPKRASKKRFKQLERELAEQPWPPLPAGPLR
Chain of UniProt Q66PJ3 (Q66PJ3 whole entry, looked up): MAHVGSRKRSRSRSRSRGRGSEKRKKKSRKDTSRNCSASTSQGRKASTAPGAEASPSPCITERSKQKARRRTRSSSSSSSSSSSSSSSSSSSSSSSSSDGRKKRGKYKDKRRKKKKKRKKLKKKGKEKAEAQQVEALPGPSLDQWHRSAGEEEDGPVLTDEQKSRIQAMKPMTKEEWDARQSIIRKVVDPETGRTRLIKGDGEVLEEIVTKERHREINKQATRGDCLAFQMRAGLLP
Chain of UniProt Q93084 (Q93084 whole entry, looked up): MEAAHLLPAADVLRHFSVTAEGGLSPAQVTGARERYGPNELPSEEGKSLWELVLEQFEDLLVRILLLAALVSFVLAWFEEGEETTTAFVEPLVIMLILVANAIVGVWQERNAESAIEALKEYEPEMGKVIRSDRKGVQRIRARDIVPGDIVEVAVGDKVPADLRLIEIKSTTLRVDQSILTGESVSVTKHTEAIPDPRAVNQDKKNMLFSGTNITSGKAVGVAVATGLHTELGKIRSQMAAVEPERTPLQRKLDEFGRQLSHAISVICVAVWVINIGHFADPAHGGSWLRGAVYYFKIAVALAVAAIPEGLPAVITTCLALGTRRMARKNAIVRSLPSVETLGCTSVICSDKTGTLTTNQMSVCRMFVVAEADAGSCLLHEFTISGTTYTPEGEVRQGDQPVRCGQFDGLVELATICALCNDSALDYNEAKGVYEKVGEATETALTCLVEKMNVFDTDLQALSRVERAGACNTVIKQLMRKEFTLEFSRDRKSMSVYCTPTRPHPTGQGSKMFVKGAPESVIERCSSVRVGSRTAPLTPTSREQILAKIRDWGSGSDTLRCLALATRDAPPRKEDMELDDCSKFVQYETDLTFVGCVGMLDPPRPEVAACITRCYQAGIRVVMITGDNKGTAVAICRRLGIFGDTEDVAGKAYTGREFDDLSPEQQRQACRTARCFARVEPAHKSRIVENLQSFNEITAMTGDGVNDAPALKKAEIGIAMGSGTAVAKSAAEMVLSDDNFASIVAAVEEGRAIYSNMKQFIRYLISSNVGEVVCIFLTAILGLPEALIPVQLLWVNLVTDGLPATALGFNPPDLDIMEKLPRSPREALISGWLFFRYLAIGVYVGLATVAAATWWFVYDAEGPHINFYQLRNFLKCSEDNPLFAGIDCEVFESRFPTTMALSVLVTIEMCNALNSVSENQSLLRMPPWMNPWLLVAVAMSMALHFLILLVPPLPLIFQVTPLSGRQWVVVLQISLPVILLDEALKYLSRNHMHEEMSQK
Chain of UniProt Q86UU0 (Q86UU0 whole entry, looked up): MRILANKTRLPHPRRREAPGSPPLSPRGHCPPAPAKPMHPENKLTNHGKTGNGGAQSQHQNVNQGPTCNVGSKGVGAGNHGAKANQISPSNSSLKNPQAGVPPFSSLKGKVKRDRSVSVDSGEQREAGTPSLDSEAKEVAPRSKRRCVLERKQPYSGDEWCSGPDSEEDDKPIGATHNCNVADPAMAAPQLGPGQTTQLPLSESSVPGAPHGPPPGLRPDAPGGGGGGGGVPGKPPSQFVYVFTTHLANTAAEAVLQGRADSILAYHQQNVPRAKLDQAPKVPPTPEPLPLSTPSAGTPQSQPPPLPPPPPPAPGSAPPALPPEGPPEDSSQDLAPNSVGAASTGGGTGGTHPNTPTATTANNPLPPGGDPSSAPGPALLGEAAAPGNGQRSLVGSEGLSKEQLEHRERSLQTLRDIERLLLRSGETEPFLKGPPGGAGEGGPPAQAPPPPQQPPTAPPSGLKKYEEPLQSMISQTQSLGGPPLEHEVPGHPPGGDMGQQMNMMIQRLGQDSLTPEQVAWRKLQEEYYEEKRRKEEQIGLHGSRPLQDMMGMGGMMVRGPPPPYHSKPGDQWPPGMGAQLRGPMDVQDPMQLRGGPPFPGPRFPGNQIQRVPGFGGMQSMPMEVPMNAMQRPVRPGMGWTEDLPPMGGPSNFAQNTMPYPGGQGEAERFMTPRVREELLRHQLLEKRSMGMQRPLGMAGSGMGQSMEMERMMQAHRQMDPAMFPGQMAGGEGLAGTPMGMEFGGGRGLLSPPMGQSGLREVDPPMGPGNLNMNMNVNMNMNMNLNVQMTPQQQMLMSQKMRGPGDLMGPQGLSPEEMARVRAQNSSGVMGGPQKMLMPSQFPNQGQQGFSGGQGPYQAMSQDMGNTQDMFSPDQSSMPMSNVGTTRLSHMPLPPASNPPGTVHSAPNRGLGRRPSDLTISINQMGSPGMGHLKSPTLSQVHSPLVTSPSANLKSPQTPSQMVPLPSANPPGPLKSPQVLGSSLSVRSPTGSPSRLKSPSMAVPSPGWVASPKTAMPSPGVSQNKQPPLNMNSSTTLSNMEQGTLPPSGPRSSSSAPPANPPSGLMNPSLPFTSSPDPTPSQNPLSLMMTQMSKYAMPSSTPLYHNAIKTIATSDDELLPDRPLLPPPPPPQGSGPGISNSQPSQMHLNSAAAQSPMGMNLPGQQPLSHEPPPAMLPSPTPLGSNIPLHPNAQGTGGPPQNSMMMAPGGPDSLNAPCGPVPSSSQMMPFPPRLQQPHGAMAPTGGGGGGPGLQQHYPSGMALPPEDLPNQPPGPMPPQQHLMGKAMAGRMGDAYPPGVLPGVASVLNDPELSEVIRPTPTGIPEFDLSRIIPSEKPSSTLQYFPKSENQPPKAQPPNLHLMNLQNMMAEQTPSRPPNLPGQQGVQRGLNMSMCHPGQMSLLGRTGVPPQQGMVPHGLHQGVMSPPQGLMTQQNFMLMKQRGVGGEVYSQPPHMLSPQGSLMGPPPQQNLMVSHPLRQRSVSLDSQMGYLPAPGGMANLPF
Chain of UniProt Q16186 (Q16186 whole entry, looked up): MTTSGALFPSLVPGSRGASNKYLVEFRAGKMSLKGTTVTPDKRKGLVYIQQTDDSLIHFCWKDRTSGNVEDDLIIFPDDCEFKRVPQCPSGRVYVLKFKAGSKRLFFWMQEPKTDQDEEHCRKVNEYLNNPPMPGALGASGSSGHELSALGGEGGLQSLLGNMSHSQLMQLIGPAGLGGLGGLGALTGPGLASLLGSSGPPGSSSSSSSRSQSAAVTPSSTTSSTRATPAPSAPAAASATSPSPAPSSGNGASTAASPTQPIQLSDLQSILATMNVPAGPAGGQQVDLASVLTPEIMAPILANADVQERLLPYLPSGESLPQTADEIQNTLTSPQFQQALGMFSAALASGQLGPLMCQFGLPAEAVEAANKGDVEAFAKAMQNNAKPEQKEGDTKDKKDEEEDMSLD
Chain of UniProt P30043 (P30043 whole entry, looked up): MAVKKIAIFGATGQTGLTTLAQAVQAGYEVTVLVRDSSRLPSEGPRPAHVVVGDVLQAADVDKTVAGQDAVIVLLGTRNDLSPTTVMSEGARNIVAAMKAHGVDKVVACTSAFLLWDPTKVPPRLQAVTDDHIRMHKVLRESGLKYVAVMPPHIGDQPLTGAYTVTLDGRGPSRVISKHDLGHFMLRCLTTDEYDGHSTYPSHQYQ

Row | Target | log2 fold change [1] | log2 fold change [2] | log2 fold change [3] | log2 fold change [4] | log2 fold change [5] | log2 fold change [6] | log2 fold change [7] | log2 fold change [8] | log2 fold change [9] | log2 fold change [10] | log2 fold change [11] | log2 fold change [12] | log2 fold change [13] | log2 fold change [14] | log2 fold change [15] | log2 fold change [16] | log2 fold change [17] | log2 fold change [18] | log2 fold change [19] | log2 fold change [20]
1 | ABCC5 (UniProt O15440) | -0.075 | 0.027 | 0.023 | -0.028 | 0.024 | -0.031 | -0.069 | -0.003 | 0.028 | 0.075 | 0.107 | -0.028 | 0.007 | 0.002 | -0.02 | 0.019 | 0.116 | -0.003 | -0.039 | 0.026
2 | ATP2A3 isoform 2 (UniProt Q93084) | -0.142 | -0.208 | 0.046 | 0.06 | 0.014 | -0.047 | -0.028 | 0.009 | -0.016 | 0.028 | 0.058 | -0.007 | -0.021 | -0.022 | -0.026 | -0.021 | -0.04 | 0.033 | 0.027 | 0.002
3 | ARL6IP4 (UniProt Q66PJ3) | 0.008 | -0.009 | -0.023 | 0.014 | 0.015 | -0.025 | 0.001 | 0.017 | -0.065 | 0.01 | -0.026 | 0.023 | -0.024 | -0.024 | -0.05 | -0.038 | 0.01 | -0.002 | -0.059 | 0.016
4 | ADRM1 (UniProt Q16186) | 0.122 | 0.197 | 0.024 | -0.083 | 0.04 | -0.013 | -0.006 | 0 | 0.045 | 0.062 | -0.086 | -0.091 | 0.042 | 0.18 | -0.067 | 0.087 | -0.022 | 0.111 | 0.108 | 0.017
5 | ADH5 (UniProt P11766) | 0.01 | 0.02 | -0.024 | -0.016 | 0.043 | -0.001 | -0.01 | 0.026 | -0.052 | -0.02 | 0.04 | 0.03 | 0.011 | -0.025 | -0.025 | -0.014 | -0.066 | -0.025 | -0.006 | 0.002
6 | ARL3 (UniProt P36405) | 0.036 | 0.046 | 0.001 | -0.01 | -0.001 | -0.005 | -0.014 | 0.008 | -0.098 | -0.018 | 0.021 | -0.008 | -0.01 | -0.012 | -0.025 | -0.025 | -0.033 | -0.035 | -0.022 | 0.022
7 | ATIC (UniProt P31939) | -0.032 | 0.021 | 0.029 | 0.04 | -0.011 | -0.016 | 0.023 | -0.012 | -0.123 | 0.029 | -0.013 | -0.001 | -0.064 | 0.008 | 0.087 | -0.059 | -0.05 | 0.044 | -0.011 | -0.028
8 | ALDH1B1 (UniProt P30837) | -0.036 | 0.05 | -0.005 | 0.032 | -0.05 | -0.113 | 0.001 | 0.048 | -0.095 | 0.058 | -0.015 | 0.001 | -0.093 | 0.014 | 0.002 | -0.055 | -0.015 | 0.062 | 0.013 | -0.042
9 | APOB (UniProt P04114) | -0.235 | -0.104 | -0.227 | -0.056 | 0.004 | 0.048 | 0.014 | 0.02 | 0.116 | -0.354 | -0.139 | -0.17 | -0.014 | -0.021 | 0.012 | 0.05 | -0.197 | -0.364 | 0.04 | -0.005
10 | BLVRB (UniProt P30043) | 0.008 | 0.046 | 0.012 | 0.161 | 0.023 | -0.078 | 0.014 | 0.017 | -0.049 | 0.127 | 0.101 | -0.047 | -0.083 | -0.002 | 0.058 | -0.045 | 0.043 | 0.061 | -0.007 | -0.003
11 | ADD3 (UniProt Q9UEY8) | 0.098 | 0.056 | -0.024 | 0.014 | 0.01 | 0.054 | -0.03 | -0.006 | -0.056 | -0.023 | 0.032 | -0.087 | -0.068 | -0.02 | -0.005 | -0.018 | -0.013 | -0.039 | -0.003 | 0.045
12 | ATP13A2 (UniProt Q9NQ11) | -0.141 | -0.103 | -0.074 | 0.003 | 0.012 | -0.031 | -0.002 | 0.066 | 0.058 | -0.509 (active) | 0.061 | 0.036 | 0.023 | 0.026 | 0.015 | -0.116 | 0 | 0.039 | -0.027 | 0.026
13 | AGPS (UniProt O00116) | -0.005 | -0.021 | 0.002 | 0.031 | 0.018 | -0.102 | 0.039 | 0.055 | -0.09 | -0.212 (active) | -0.01 | 0.018 | -0.058 | -0.011 | 0.032 | -0.039 | -0.017 | 0.047 | 0.009 | -0.042
14 | BCAP29 isoform 2 (UniProt Q9UHQ4) | 0.022 | 0.085 | -0.072 | -0.096 | 0.082 | -0.011 | -0.008 | 0.045 | -0.044 | 0.05 | 0.052 | 0.104 | 0.041 | -0.052 | 0.002 | 0.033 | -0.043 | -0.016 | -0.026 | 0.018
15 | BCL9L (UniProt Q86UU0) | 0 | 0.036 | 0.044 | 0.038 | 0.04 | -0.024 | -0.003 | 0.088 | -0.023 | -0.019 | -0.042 | 0.042 | -0.012 | 0.053 | -0.017 | -0.014 | 0.026 | -0.092 | -0.033 | 0.069
16 | ADK (UniProt P55263) | 0.338 | 0.359 | -0.095 | -0.011 | 0.097 | -0.026 | -0.018 | -0.017 | -0.085 | 0.184 | 0.158 | 0.26 | 0.305 | -0.007 | 0.119 | 0.055 | -0.021 | -0.017 | -0.044 | 0.002

From the supplement of paper PMC10849652
